PubChem BioAssay (NCATS)
Records with an inconclusive call do not appear. Where a call stands in place of a potency, no number is given. Active and inactive are the calls of the source. Unless noted, calls come from the whole dose curve; as a rule, active = well fitted curve in the direction sought with a large enough effect; inconclusive = small, poorly fitted or top-dose-only effect, or another doubt; inactive = no such curve, though single readings can be large; an effect the other way counts as inactive or inconclusive.

Assays:
[1] = target: Cytochrome P450 3A4 (Homo sapiens) (UniProt P08684); experiment: qHTS Assay for Inhibitors and Substrates of Cytochrome P450 3A4 (AID 884); note: nearly all actives have a fitted effect of over 50% in size; note: potency is the fitted concentration of half-maximal effect
Chain of Cytochrome P450 3A4 (Homo sapiens) (P08684 whole entry, looked up): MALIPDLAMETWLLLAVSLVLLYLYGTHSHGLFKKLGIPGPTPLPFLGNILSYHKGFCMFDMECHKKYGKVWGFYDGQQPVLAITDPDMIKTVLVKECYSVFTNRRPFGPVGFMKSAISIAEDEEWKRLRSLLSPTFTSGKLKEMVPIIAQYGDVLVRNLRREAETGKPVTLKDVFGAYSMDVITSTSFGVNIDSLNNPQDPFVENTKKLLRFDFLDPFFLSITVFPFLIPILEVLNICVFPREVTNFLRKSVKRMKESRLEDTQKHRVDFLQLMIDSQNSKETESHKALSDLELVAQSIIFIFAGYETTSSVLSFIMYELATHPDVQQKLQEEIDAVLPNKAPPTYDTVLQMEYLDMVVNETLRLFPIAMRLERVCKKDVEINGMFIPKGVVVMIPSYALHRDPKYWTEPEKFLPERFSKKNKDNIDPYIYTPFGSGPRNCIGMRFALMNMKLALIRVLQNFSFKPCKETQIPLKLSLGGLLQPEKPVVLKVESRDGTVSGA
Procedure, shortened: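 Luminescent readout of luciferin produced by CYP3A4 (20 nM) dealkylation of Luciferin-PPXE, 25 uM (its KM). NADPH-driven reaction ran 60 min at RT after 10 min compound preincubation; data scaled to 57 uM ketoconazole as 100% inhibition.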

[2] = target: Cytochrome P450 3A4 (Homo sapiens) (UniProt P08684); experiment: qHTS Assay for Activators of Cytochrome P450 3A4 (AID 885); note: nearly all actives have a fitted effect of over 65% in size; note: potency is the fitted concentration of half-maximal effect
Procedure, shortened: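 Using 20nM recombinant human CYP3A4 in potassium phosphate (200mM), substrate Luciferin-PPXE at 25uM, luminescent luciferin detection followed a 60-min RT NADPH reaction; data scaled to 57 uM ketoconazole.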

[3] = qHTS Assay for Lipid Storage Modulators (AID 1519; calls by dose curve); conditions: Drosophila S3 cells, BODIPY lipid droplet/cell ratio, laser cytometry, cells loaded with oleic acid; for activity change, negative = inhibition: at 57.5 µM (top of the series)
Procedure, shortened: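 Cells seeded at 5,000 per well were treated with compounds over a concentration series and loaded with oleic acid (400 uM, as added). Lipid droplet fluorescence (488 nm excitation, 500-530 nm channel) was read by laser-scanning cytometry and normalized to 20 uM Triacsin C.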

[4] = target: Ubiquitin carboxyl-terminal hydrolase 1 (Homo sapiens) (UniProt O94782); experiment: Inhibitors of USP1/UAF1: Pilot qHTS (AID 504865);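 note: rhodamine fluorescence freed from ubiquitin-rhodamine substrate followed over time; top concentration of the series differs between compounds; nearly all actives have a fitted effect of over 35% in size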
Chain of Ubiquitin carboxyl-terminal hydrolase 1 (Homo sapiens) (O94782 whole entry, looked up): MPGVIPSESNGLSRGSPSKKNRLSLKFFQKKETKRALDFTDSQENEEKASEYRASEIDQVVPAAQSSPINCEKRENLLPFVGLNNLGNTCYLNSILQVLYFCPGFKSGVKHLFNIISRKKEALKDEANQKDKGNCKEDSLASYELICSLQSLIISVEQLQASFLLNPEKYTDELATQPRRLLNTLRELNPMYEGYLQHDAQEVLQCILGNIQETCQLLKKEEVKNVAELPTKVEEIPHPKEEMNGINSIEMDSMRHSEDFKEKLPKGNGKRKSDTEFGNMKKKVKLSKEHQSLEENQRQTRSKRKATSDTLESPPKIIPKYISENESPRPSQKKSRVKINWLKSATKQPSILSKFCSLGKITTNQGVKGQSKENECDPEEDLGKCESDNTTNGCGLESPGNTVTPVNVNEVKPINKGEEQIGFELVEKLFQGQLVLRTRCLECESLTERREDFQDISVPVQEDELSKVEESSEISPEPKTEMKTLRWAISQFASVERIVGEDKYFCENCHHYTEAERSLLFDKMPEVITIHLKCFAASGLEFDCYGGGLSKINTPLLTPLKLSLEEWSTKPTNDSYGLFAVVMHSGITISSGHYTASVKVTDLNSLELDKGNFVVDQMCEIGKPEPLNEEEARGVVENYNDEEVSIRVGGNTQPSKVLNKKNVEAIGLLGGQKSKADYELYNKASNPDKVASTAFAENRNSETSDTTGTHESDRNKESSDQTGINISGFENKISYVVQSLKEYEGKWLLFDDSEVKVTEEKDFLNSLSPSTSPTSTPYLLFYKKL
Procedure, shortened: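 Deubiquitinase activity followed as kinetic rhodamine fluorescence release from 150 nM Ub-Rho. 1 nM USP1/UAF1 with compound, after 15 min room-temperature preincubation, in HEPES pH 7.8 buffer containing TCEP, EDTA, BSA and Tween-20.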

[5] = target: DNA dC->dU-editing enzyme APOBEC-3G (Homo sapiens) (UniProt Q9HC16); experiment: qHTS for inhibitors of Vif-A3G interactions: Validation (AID 588379)
Chain of DNA dC->dU-editing enzyme APOBEC-3G (Homo sapiens) (Q9HC16 whole entry, looked up): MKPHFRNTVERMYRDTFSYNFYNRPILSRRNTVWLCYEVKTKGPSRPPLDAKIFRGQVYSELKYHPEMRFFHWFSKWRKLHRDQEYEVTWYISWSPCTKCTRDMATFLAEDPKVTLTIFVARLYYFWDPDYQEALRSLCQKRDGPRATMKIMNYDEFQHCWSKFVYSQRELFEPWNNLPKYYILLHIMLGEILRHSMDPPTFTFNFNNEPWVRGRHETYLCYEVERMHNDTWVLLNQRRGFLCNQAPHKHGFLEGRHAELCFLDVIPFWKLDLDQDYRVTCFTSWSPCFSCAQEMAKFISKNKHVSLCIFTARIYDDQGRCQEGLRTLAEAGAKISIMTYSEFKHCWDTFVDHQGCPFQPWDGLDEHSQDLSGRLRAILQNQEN
Procedure, shortened: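 Yellow fluorescence (Ex 488, Em 500-530) of Vif-coexpressing HeLa A3G-eYFP cells, scanned by Acumen cytometer, reports blocked A3G degradation. Cells plated at 700/well overnight at 37 deg C before compound addition, then a further overnight compound incubation at 37 deg C.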

[6] = Confirmation and Secondary Assay for Modulators of Hemoglobin Beta Chain Splicing at IVS2 654 locus (AID 910);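 note: HeLa cells stably carrying EGFP split by mutant beta-globin IVS2-654 intron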
Procedure, shortened: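 Readout: per-well total peak green fluorescence (488 nm ex, 500–520 nm em) from objects 5–250 µm, reflecting correct splicing of an EGFP-654 reporter. Compounds were applied for 2 days at 37 °C to overnight-plated HeLa EGFP-654 cells; controls were DMSO and 500 nM IVS2-654 PNA.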

[7] = Confirmation and Secondary Assay for Modulators of Hemoglobin Beta Chain Splicing at IVS2 705 locus (AID 930);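 note: HeLa cells stably expressing the EGFP-705 splicing reporter; GFP fluorescence per well restored by corrected splicing of the IVS2-705 intron in EGFP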
Procedure, shortened: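 Read-out: total peak GFP fluorescence per well (488 nm excitation, 500-520 nm emission) by laser-scanning cytometry. Cells: HeLa EGFP-705 splicing reporter, 2 days compound exposure in Optimem/2% FCS.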

[8] = target: Luciferin 4-monooxygenase (Photinus pyralis) (UniProt P08659); experiment: Biochemical firefly luciferase enzyme assay for NPC (AID 624030);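 note: purified P. pyralis luciferase at 10 nM with luciferin and ATP substrate; nearly all actives have a fitted effect of over 70% in size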
Procedure, shortened: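 Direct inhibition of firefly luciferase enzyme (10 nM final, 50 mM Tris Acetate) assessed by luminescence within 5 minutes. Percent activity scaled between DMSO and PTC124 positive control, with concentration-effect curves classified by fit quality and response.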

[9] = target: Estrogen receptor (Homo sapiens) (UniProt P03372); experiment: qHTS assay for small molecule antagonists of estrogen receptor alpha signaling (AID 588513; active = well fitted curve in the direction sought with a large enough effect in the signal ratio, with a control signal flat, not every such curve was filed as active; the % refers to the signal ratio)
Chain of Estrogen receptor (Homo sapiens) (P03372 whole entry, looked up): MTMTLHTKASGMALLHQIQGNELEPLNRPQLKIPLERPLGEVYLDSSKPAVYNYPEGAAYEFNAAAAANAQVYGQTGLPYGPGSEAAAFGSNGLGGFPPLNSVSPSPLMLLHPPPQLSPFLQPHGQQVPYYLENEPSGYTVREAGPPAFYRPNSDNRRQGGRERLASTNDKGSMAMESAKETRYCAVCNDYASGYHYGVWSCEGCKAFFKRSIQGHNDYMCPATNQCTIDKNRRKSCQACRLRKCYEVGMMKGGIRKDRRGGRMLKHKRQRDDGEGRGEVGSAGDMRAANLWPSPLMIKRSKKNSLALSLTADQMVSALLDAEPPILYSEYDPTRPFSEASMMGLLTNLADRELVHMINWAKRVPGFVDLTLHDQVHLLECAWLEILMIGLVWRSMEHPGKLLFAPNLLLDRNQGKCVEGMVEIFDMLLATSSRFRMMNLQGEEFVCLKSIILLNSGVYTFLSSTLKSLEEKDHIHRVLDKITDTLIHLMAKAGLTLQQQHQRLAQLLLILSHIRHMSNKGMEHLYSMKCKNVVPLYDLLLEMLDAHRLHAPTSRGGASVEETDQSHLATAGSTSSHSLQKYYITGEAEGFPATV
Procedure, shortened: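 Antagonist mode: inhibition of 0.5 nM 17-beta-estradiol-driven beta-lactamase reporter in HEK 293 ER-alpha-UAS-bla cells, 18 h at 37C, CCF4 readout after 2 h at RT. Normalised to estradiol and DMSO; titration fitted to Hill.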

[10] = target: Estrogen receptor (Homo sapiens) (UniProt P03372); experiment: qHTS assay for small molecule agonists of estrogen receptor alpha signaling (AID 588514; calls by dose curve; note: nearly all actives have a fitted effect of over 70% in size)
Procedure, shortened: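 Fluorescence from CCF4 cleavage reports ER-alpha-driven beta-lactamase expression in HEK 293 cells treated 18 hrs at 37 C. Data normalized to 17-beta-estradiol (20 nM) and DMSO, fitted to Hill equation.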

[11] = qHTS assay for small molecule antagonists of peroxisome proliferator-activated receptor delta signaling (AID 588535; active = well fitted inhibition curve with a large enough effect in the signal ratio, with a control signal flat, not every such curve was filed as active; the % refers to the signal ratio;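 for max response: cells co-treated with a PPAR-delta agonist as stimulator during compound exposure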); conditions: HEK293T PPARd-UAS-bla, beta-lactamase FRET ratio, 18 h; 460 nm channel
Procedure, shortened: (§1)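 Antagonist-mode qHTS using GeneBLAzer PPAR-delta-UAS-bla HEK293T cells; compound exposure 18 hrs at 37 C over a titration. Ratiometric CCF4 fluorescence at 460/530 nm; concentration-response points fitted to the Hill equation.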

[12] = target: Peroxisome proliferator-activated receptor delta (Homo sapiens) (UniProt Q03181); experiment: as above
Chain of Peroxisome proliferator-activated receptor delta (Homo sapiens) (Q03181 whole entry, looked up): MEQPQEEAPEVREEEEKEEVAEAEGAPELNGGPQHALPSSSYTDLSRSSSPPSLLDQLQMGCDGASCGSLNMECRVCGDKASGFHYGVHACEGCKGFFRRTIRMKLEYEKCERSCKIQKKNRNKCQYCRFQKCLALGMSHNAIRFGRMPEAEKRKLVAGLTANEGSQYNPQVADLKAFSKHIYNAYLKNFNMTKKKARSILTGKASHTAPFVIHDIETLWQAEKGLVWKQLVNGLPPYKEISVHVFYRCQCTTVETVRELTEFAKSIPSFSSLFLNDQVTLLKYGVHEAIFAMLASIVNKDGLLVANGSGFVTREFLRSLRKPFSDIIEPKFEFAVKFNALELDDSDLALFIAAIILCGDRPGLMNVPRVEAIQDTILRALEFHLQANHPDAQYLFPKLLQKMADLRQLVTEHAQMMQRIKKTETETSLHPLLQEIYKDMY
Procedure, shortened: as §1

[13] = target: Peroxisome proliferator-activated receptor gamma (Homo sapiens) (UniProt P37231); experiment: qHTS assay for small molecule agonists of peroxisome proliferator-activated receptor gamma signaling (AID 588536; active = well fitted curve in the direction sought with a large enough effect in the signal ratio, with a control signal flat, not every such curve was filed as active; the % refers to the signal ratio)
Chain of Peroxisome proliferator-activated receptor gamma (Homo sapiens) (P37231 whole entry, looked up): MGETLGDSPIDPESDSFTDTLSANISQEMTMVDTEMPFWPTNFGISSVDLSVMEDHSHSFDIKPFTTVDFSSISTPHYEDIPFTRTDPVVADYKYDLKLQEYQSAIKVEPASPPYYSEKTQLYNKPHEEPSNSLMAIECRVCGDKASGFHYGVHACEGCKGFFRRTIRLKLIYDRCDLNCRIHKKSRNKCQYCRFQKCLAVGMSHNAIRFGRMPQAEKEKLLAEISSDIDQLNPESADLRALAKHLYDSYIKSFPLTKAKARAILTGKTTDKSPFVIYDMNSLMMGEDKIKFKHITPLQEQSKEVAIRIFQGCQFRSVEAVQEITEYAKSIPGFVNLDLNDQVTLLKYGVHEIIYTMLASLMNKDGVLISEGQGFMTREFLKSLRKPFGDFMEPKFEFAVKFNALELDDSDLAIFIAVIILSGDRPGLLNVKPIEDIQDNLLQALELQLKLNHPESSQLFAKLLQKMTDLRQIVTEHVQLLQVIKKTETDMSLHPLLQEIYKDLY
Procedure, shortened: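 Using GeneBLAzer HEK293 cells, response was quantified by CCF4 fluorescence and normalized between basal DMSO (0%) and rosiglitazone 2 uM (100%); curves yielded half-maximal stimulation concentration and efficacy.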

[14] = target: Peroxisome proliferator-activated receptor gamma (Homo sapiens) (UniProt P37231); experiment: qHTS assay for small molecule antagonists of peroxisome proliferator-activated receptor gamma signaling (AID 588537; active = well fitted inhibition curve with a large enough effect in the signal ratio, with a control signal flat, not every such curve was filed as active; the % refers to the signal ratio;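 note: reporter cells co-stimulated with 50 nM rosiglitazone agonist during compound treatment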)
Procedure, shortened: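 Cell-based beta-lactamase assay; GW9662 served as the antagonist control. Stimulation used rosiglitazone, final 50 nM, 16 h, 37 C.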

[15] = target: Vitamin D3 receptor (Homo sapiens) (UniProt P11473); experiment: qHTS assay for small molecule antagonists of vitamin D receptor signaling (AID 588541; calls by dose curve;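 note: receptor activated by calcitriol during compound treatment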)
Chain of Vitamin D3 receptor (Homo sapiens) (P11473 whole entry, looked up): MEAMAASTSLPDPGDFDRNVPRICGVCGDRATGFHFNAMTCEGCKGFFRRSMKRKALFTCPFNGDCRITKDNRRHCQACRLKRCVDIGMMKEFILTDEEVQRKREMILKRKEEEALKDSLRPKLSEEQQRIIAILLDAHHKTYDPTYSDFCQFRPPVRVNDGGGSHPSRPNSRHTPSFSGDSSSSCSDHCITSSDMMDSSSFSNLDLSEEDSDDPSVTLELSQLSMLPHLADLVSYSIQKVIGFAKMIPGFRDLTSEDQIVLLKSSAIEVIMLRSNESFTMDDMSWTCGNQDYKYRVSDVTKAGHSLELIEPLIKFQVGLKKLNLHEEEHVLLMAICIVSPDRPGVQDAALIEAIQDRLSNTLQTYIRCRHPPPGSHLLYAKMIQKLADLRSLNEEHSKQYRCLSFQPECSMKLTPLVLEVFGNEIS
Procedure, shortened: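 Antagonist-mode beta-lactamase reporter assay: HEK293T VDR-UAS-bla cells were exposed to titrated compound alongside 1-alpha,25-dihydroxyvitamin D3 at 3 nM final for 16 h. Values were normalized to the 50 nM agonist control and DMSO basal, with IC50 and efficacy from Hill equation fits.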

[16] = target: Vitamin D3 receptor (Homo sapiens) (UniProt P11473); experiment: qHTS assay for small molecule agonists of vitamin D receptor signaling (AID 588543; calls by dose curve)
Procedure, shortened: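 Agonist-mode beta-lactamase reporter: HEK293T VDR-UAS-bla cells in charcoal-stripped 2% FBS, compound series 16 h 37 C, CCF4 2 h RT. EC50 from Hill fit, scaled against DMSO and 50 nM calcitriol control.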

[17] = qHTS assay for small molecule agonists of retinoid X receptor alpha signaling (AID 588544; calls by dose curve); conditions: HEK293T RXRa-UAS-bla, beta-lactamase reporter, 18 h; 530 nm emission
[18] = target: Retinoic acid receptor RXR-alpha (Homo sapiens) (UniProt P19793); experiment: as above
Chain of Retinoic acid receptor RXR-alpha (Homo sapiens) (P19793 whole entry, looked up): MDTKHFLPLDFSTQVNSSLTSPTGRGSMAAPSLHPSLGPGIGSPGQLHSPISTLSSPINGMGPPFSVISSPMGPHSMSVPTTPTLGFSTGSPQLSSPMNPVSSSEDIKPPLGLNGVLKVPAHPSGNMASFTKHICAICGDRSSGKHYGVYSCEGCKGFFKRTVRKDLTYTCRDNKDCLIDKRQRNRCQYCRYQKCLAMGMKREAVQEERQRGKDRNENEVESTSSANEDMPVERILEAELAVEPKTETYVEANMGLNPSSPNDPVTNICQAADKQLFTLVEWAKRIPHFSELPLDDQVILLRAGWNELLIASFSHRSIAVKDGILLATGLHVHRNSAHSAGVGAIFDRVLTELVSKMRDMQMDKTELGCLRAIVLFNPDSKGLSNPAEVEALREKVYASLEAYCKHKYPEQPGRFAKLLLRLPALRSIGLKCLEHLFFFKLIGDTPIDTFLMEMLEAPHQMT

[19] = qHTS assay for small molecule antagonists of retinoid X receptor alpha signaling (AID 588546; active = well fitted inhibition curve with a large enough effect in the signal ratio, with a control signal flat, not every such curve was filed as active; the % refers to the signal ratio;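 note: cells stimulated with 9-cis-retinoic acid as agonist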); conditions: HEK293T RXRa-UAS-bla, beta-lactamase ratio, antagonist mode; measured here: W530 green channel, cytotoxicity proxy
Procedure, shortened: (§2)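 Beta-lactamase reporter inhibition, read as CCF4 fluorescence ratio (ex 405, em 460/530 nm) after 2 h at RT. HEK293T UAS-bla cells, 2500/well, were stimulated with 9-cis-RA at 500 or 100 nM final alongside test compound for 18 h at 37 C.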

[20] = target: Retinoic acid receptor RXR-alpha (Homo sapiens) (UniProt P19793); experiment: as above; conditions: HEK293T RXRa-UAS-bla, beta-lactamase ratio, antagonist mode
Procedure, shortened: as §2

[21] = target: Thyroid hormone receptor beta (Homo sapiens) (UniProt P10828); experiment: qHTS assay for small molecule antagonists of thyroid hormone receptor beta signaling (AID 588547; active = well fitted inhibition curve with a large enough effect in the signal ratio, with a control signal flat, not every such curve was filed as active; the % refers to the signal ratio;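 note: cells stimulated with 0.4 nM T3 agonist during compound exposure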); conditions: TR-UAS-bla HEK293, beta-lactamase ratio, antagonist mode, 18 h
Chain of Thyroid hormone receptor beta (Homo sapiens) (P10828 whole entry, looked up): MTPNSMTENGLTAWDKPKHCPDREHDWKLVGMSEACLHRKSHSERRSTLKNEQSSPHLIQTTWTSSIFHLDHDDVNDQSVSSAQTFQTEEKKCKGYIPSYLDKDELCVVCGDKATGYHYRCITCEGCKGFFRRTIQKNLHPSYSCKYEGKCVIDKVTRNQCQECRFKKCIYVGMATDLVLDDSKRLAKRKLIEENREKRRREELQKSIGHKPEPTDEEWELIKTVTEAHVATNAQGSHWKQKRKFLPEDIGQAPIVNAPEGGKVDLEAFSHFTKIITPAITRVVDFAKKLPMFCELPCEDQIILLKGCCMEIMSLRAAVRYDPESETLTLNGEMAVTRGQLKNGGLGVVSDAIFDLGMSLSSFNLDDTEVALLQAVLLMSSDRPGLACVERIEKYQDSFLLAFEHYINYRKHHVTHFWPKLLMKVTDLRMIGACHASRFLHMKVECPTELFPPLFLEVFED
Procedure, shortened: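 Inhibition of T3-driven (0.4nM final) beta-lactamase reporter activity was measured over 0.59 nM to 92 uM compound after 18 h at 37 C. The cells were GripTite HEK293 TR-UAS-bla in charcoal/dextran-stripped serum, with CCF4 ratio read-out and IC50 from Hill fits.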

[22] = qHTS assay for small molecule agonists of the antioxidant response element (ARE) signaling pathway (AID 651741; active = well fitted activation curve with a large enough effect in the signal ratio; the % refers to the signal ratio)
Procedure, shortened: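 Agonist activity is measured as ARE-driven beta-lactamase expression in a stable HepG2 reporter line, using 16 h compound treatment at 37 C and a FRET substrate fluorescence readout after 2 h.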

[23] = qHTS assay for environmental chemicals that activate the Aryl hydrocarbon Receptor (AhR) signaling pathway (AID 651777); conditions: 1A2-DRE human hepatoma cells, luciferase, 24 h; stronger effect = higher value; note: nearly all actives have a fitted effect of over 15% in size
Procedure, shortened: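 Luminescence read-out: One-Glo added for 30 min at RT after 24 hr compound treatment (37 C, 5% CO2) of human hepatoma cells expressing a DRE/CYP1A2 promoter–luciferase reporter; increased signal indicates AhR activation.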

[24] = target: Peroxisome proliferator-activated receptor alpha (Homo sapiens) (UniProt Q07869); experiment: qHTS assay for small molecule agonists of the peroxisome proliferator-activated receptor alpha (PPARalpha) signaling pathway (AID 651778); conditions: PathHunter PPARalpha complementation, chemiluminescence, 6 h; stronger effect = higher value
Procedure, shortened: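 Chemiluminescence from complemented enzyme reported PPARalpha activation in cells after 6 hr of compound treatment at 37 C. The detection reagent was incubated for 60 min at room temperature, and compounds were scored as agonists.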

[25] = qHTS assay for small molecule agonists of the antioxidant response element (ARE) signaling pathway measured by Nrf2-dependant transcriptional activity (AID 720636; active = well fitted curve in the direction sought with a large enough effect in the repeat runs; an effect the other way counts as inactive or inconclusive;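 note: HepG2 cells with an ARE-driven luciferase reporter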)
Procedure, shortened: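 HepG2 ARE-luc reporter line, 1% dialyzed FBS; 6 hr attachment at 37 C, compound pinned in, 16 hr at 37 C/5% CO2; ONE-Glo, 30 min RT, luminescence read.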

[26] = qHTS assay for small molecule agonists of the antioxidant response element (ARE) signaling pathway measured by Nrf2-dependant transcriptional activity - cell viability counter screen (AID 720653; active = well fitted curve in the direction sought with a large enough effect in the repeat runs; an effect the other way counts as inactive or inconclusive); conditions: ARE-bla HepG2 viability, CellTiter-Glo ATP luminescence, 16 h; stronger effect = lower value
Procedure, shortened: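 Cytotoxicity counter screen: intracellular ATP quantified by CellTiter-Glo luminescence in the same ARE-bla HepG2 plates, after 16 h compound exposure and a 2 h beta-lactamase substrate step.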

[27] = qHTS assay for cell viability of HEK293 cells (AID 743288); conditions: ATP luminescence (CellTiter-Glo), 18 h, stronger effect = lower value; note: nearly all actives have a fitted effect of over 50% in size
Procedure, shortened: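 Readout is luciferase-coupled ATP content (CellTiter-Glo luminescence, 30 min room temperature) as a measure of metabolically competent cells. Parental HEK293 cells were plated 5 h or more before compound addition, then treated 18 h at 37 C.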

[28] = qHTS assay for cell viability of the p53RE-bla HCT-116 cell line (AID 743292); note: nearly all actives have a fitted effect of over 55% in size
Procedure, shortened: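 Luminescent ATP quantitation (CellTiter-Glo) served as the viability read-out; reagent was added after 16 h compound exposure at 37 C and read after 30 min at room temperature. Cells: p53RE-bla HCT-116, 4,000 per well.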

[29] = measured here: cell count channel max response
[30] = measured here: lipid channel max response

## CC[C@H](C)[C@H](NC(=O)OCC1c2ccccc2-c2ccccc21)C(=O)O
[1]
  Potency: 31.6 µM (active)
[2]
  Potency: inactive
[3]
  activity change, negative = inhibition: -4.14% (inactive)
[3]; [29]
  max response: 1.47%
[3]; [30]
  max response: -2.84%
[4]
  Potency: inactive
[5]
  outcome: inactive

## Nc1ncnc2c1ncn2C1CC(O)C(CO)O1 (configuration not stated)
[1]
  Potency: inactive
[6]
  Potency: inactive
[7]
  Potency: inactive
[3]
  activity change, negative = inhibition: -2.62% (inactive)
[3]; [29]
  max response: -5.57%
[3]; [30]
  max response: -5.3%
[4]
  Potency: inactive
[5]
  outcome: inactive

## O=C(O)C(O)C(O)C(O)C(O)C(=O)O (configuration not stated)
[1]
  Potency: inactive
[6]
  Potency: inactive
[7]
  Potency: inactive
[3]
  activity change, negative = inhibition: 5% (inactive)
[3]; [29]
  max response: 3.45%
[3]; [30]
  max response: 13%
[4]
  Potency: inactive
[8]
  Potency: inactive

## CC(=O)OC1CC(OC(C)=O)[C@]2(C)C(CC(OC(C)=O)[C@]3(C)C2CC[C@@]2(C)C(c4ccoc4)OC(=O)C4O[C@]432)C1(C)C (some centres not stated)
[1]
  Potency: 1.26 µM (active)
[2]
  Potency: inactive
[6]
  Potency: inactive
[7]
  Potency: inactive
[3]
  activity change, negative = inhibition: 0.867% (inactive)
[3]; [29]
  max response: -4.64%
[3]; [30]
  max response: -0.493%
[4]
  Potency: inactive

## CC(=O)OCC(=O)C1CCC2C3CCC4=CC(=O)CC[C@@]4(C)C3CC[C@]12C (some centres not stated)
[1]
  Potency: inactive
[2]
  Potency: 3.16 µM (active)
[6]
  Potency: inactive
[7]
  Potency: inactive
[3]
  activity change, negative = inhibition: 5.85% (inactive)
[3]; [29]
  max response: 5.1%
[3]; [30]
  max response: 13.2%
[4]
  Potency: inactive

## COc1c(Cl)ccc(Cl)c1C(=O)O
[1]
  Potency: inactive
[6]
  Potency: inactive
[7]
  Potency: inactive
[3]
  activity change, negative = inhibition: 0.0476% (inactive)
[3]; [29]
  max response: -8.45%
[3]; [30]
  max response: -7.42%
[4]
  Potency: inactive
[9]
  outcome: inactive
[10]
  outcome: inactive
[11]
  max response: -7.82%
[12]
  outcome: inactive
[13]
  outcome: inactive
[14]
  outcome: inactive
[15]
  outcome: inactive
[16]
  outcome: inactive
[17]
  max response: -9.41%
[18]
  outcome: inactive
[19]
  max response: -0.329%
[20]
  max response: 3.8% (inactive)
[21]
  activity change % (negative = inhibition): 5.53% (inactive)
[22]
  Potency: inactive
[23]
  activation: 1.18% (inactive)
[24]
  max response: 0.109% (inactive)
[25]
  outcome: inactive
[26]
  max response: -4.23% (inactive)
[27]
  max response: -3.63% (inactive)
[28]
  outcome: inactive

## COc1ccc(/C=C/C(=O)c2ccc(O)cc2O)cc1OC
[1]
  Potency: 1.26 µM (active)
[2]
  Potency: inactive
[6]
  Potency: inactive
[7]
  Potency: inactive
[3]
  activity change, negative = inhibition: -12.3% (inactive)
[3]; [29]
  max response: -8.55%
[3]; [30]
  max response: -18.6%
[4]
  Potency: inactive

## CCCc1cc(OC)c2c(c1)OCO2
[1]
  Potency: 7.94 µM (active)
[2]
  Potency: inactive
[6]
  Potency: inactive
[7]
  Potency: inactive
[3]
  activity change, negative = inhibition: 11.5% (inactive)
[3]; [29]
  max response: -8.72%
[3]; [30]
  max response: 1.71%
[4]
  Potency: inactive
